Experimental data published in PubChem BioAssay (NCI).
Several values for one entry are separate records, joined by “and”; a condition that tells them apart may be missing. Equal values may be shown once. The panel holds about 83,000 compounds, 20% with a hit somewhere; the sample as a whole holds those more often.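 Treatment: one concentration, 48 hours, 96-well format. Scoring: percent growth, with anything below 10 considered active.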 Activity calls are given as the source filed them.

Each molecule was assayed on MDA-MB-468 breast (assay: NCI-60 one-dose screen, 48 h (100 = growth as untreated, 0 = no growth, -100 = all killed)). Conditions: 10 µM unless noted.

Compound | growth
Fc1ccc(-c2nnc(-c3c(-c4ccc(F)cc4)nc4ccccn34)o2)cc1 | 92.5% (inactive)
COc1ccc(/C(=N\N)C(=O)c2ccccc2)cc1 (tested in a mixture with another compound) | 89% (inactive)
O=C1C(=O)c2ccccc2C(O)=C1CCCc1ccc(C2CCCCC2)cc1 | 17.5% (inactive)
CCOc1ccccc1/C=N/N1CCCCCC1 | 108% (inactive)
C=C(C)[C@@H]1CC[C@]2(C)[C@H](CC[C@@H]3[C@H]4[C@H]5OC[C@@]4(CCC5(C)C)CC[C@]32C)[C@@]1(C)CCCN | -68.2% (active)
CCCCSC1=C(Cl)CN(c2ccc(Cl)cc2)C1=O | 77.9% (inactive)
Oc1ccc2ccccc2c1N=Nc1ccccn1 | -28.6% (active)
CCOCc1nc2ccccc2c(=O)[nH]1 | 98.7% (inactive)
COC1=C(Br)C(=O)C(OC)=C(Br)C1=O | 89.2% (inactive)
CCN(CC)CCCNCc1cc(-c2ccccc2)nc2ccccc12 | 91.5% (inactive)
COc1ccc(-c2ccc(NNC(=O)c3ccc(F)cc3)nn2)cc1OC | 56.2% (inactive)
CN(C)c1ccc(/C=C\C(=O)c2ccccc2)cc1 | 84.8% (inactive) and 88.3% (inactive) and 83.9% (inactive)
O=C(Cn1c(=O)sc2nc3ccccc3nc21)Nc1ncc(Cc2cccc(Cl)c2Cl)s1 | 107% (inactive)
N#CC1C(=O)SC2c3ccccc3C(=O)c3ccccc3C12 (stereo not given) | 89.4% (inactive)
COc1ccc2c(c1)C(=O)/C(=C/c1ncc([N+](=O)[O-])n1C)O2 | -12.4% (active)
COc1cc(-c2nccc3cc4c(cc23)OCO4)cc(OC)c1OC | -6.2% (active) and 5.32% (active)
CCc1ccc2c(c1)N(CCO)C1=C(C(=O)OC1)C2c1cccc(Br)c1 (stereo not given) | 25.8% (inactive)
NCCCNc1nc2ccc(Cl)cc2c2c(=O)c3cc(F)ccc3sc12 | 43.3% (inactive)
N#CCCN1C/C(=C/c2ccc(Cl)cc2)C(=O)/C(=C/c2ccc(Cl)cc2)C1 | -66.5% (active)
COC(=O)C(=C\c1ccc2c(c1)OCO2)/C(=C/c1ccc2c(c1)OCO2)C(=O)OC | 111% (inactive)

Compound | growth
CC1=CC(=O)C2=C(C)CC(OC(=O)CCc3ccccc3)[C@@H]3[C@H](OC(=O)[C@@H]3C)[C@@H]12 (stereo not given in full) | 79.4% (inactive)
CCCC[N+]1(C)CCN=C1Cc1ccccc1 (stereo not given) | 82.3% (inactive)
N/C(=N\c1nc2ccc([N+](=O)[O-])cc2s1)C(Cl)(Cl)Cl | 3.78% (active)
O=C(c1ccc(Nc2nccc(NCCCCNc3ccnc4cc(Cl)ccc34)n2)cc1)N1CCCCC1 | -25.3% (active)
CC1=C(/C=C/C(C)=C/C=C(C(=O)O)\C(C)=C\C(=O)O)C(C)(C)CCC1 | 109% (inactive)
Cc1c(C(=O)NCCC(=O)NO)sc2ncnc(Nc3ccc(NC(=O)Nc4cccc(C(F)(F)F)c4)cc3)c12 | 97.2% (inactive)
CC(C)(C)c1ccc(S(=O)(=O)Oc2ccc(NC(=O)C3CCCCC3)cc2)cc1 | 28.2% (inactive)
CCN1CCN(/C(=N\c2sc(-c3ccccc3)nc2-c2ccccc2)c2ccccc2)CC1 | 75.3% (inactive)
CCOC(=O)c1c(C(F)(F)F)n([O-])c2ccc(Cl)cc2[n+]1=O | -55.3% (active)
NC(=S)c1csc(CCNC(=O)c2ccccc2)n1 | 109% (inactive)
CC(C)CNc1nc(N=[N+]=[N-])nc(NCC(C)C)n1 | 59.7% [100 µM] (inactive)
C=CC(=O)Nc1cccc(Nc2nc(SC)nc(-c3cccc([N+](=O)[O-])c3)c2C#N)c1 | 55.9% (inactive)
O=S(=O)(NCCCNc1nccc(-n2ccc3cccnc32)n1)c1ccc(Br)cc1 | 90.3% (inactive)
C[C@H]1c2[nH]c3ccccc3c2C[C@H]2C(=O)N(CCCCCCC(=O)NO)CC(=O)N21 | 60.3% (inactive)
CCOc1ccccc1/C=N\N=C(\N)N/N=C/c1ccccc1OCC | -8.3% (active)
CN(c1ccccc1)c1ncnc2c1ncn2C | 113% (inactive)
COC1OC(COC(C)=O)C(OC(C)=O)C(OC(C)=O)C1OC(C)=O (stereo not given) | 108% (inactive)
CCOC(=O)c1ccc2c(c1)c1c(C)c3cnccc3c(C)c1n2C | -81.8% (active)
CCOC(=O)c1cc2c(n(C)c1=O)-c1cnn(-c3ccc(OC)cc3)c1CC2 | 93.2% (inactive)
C/C=C/CSC(C)(C)C(=O)NC | 96.4% (inactive)
